Measurements as given in ChEMBL document CHEMBL1961873, “Compounds: GSK PKIS; Assays: Nanosyn kinase panel” (2012).

tested on: Epidermal growth factor receptor (Homo sapiens), P00533 [L858R,T790M]; settings: at 0.1 µM
Sequence (P00533 whole entry T790M/L858R, looked up): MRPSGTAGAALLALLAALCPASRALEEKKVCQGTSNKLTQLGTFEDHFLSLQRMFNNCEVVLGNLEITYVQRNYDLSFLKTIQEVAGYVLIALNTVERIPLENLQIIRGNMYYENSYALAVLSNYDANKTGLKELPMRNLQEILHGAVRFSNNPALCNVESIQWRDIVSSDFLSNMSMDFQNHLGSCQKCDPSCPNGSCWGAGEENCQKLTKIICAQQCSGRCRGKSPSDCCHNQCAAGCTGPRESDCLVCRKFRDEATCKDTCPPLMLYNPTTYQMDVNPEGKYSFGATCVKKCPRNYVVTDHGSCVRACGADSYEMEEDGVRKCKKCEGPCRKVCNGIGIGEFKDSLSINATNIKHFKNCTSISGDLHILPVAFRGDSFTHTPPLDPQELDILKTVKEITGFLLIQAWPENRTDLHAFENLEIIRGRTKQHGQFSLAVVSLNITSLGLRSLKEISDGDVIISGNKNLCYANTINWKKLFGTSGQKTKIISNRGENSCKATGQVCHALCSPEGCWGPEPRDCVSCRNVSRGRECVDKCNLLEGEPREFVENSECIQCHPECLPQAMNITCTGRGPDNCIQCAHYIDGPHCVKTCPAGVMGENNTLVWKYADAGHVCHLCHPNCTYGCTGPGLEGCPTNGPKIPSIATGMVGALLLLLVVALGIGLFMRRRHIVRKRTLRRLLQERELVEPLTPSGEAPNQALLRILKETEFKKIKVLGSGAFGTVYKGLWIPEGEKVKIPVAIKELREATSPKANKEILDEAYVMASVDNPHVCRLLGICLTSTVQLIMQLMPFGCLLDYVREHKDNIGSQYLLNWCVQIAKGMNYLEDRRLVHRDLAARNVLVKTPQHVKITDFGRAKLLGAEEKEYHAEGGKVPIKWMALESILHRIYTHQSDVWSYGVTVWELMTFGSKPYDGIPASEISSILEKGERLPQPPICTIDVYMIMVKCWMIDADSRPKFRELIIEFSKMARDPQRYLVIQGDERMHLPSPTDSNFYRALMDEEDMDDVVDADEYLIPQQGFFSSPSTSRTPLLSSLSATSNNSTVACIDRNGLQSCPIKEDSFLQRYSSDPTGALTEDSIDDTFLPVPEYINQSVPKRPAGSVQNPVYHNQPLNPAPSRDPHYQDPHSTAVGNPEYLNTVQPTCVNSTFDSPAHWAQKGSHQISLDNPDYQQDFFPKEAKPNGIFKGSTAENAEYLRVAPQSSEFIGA

| SMILES | inhibition [%] |
| --- | --- |
| Fc1ccc(-c2cc(-c3c[nH]nc3-c3ccccn3)ccn2)cc1 | -1.9 |
| Clc1ccc(-c2nn3ncccc3c2-c2ccnc(Nc3ccccc3)n2)cc1 | 9.72 |
| CC1=C(C(=O)Nc2cc(Cl)c3[nH]ncc3c2)C(c2ccc(C(F)(F)F)cc2)CC(=O)N1 (stereo unspecified) | 1.19 |
| CC(C)(CO)CNC(=O)c1ccc2c(c1)/C(=N/Nc1ccc(S(N)(=O)=O)cc1)C(=O)N2 | -1.33 |
| COc1cccc(-c2c[nH]c3c(N/N=C/c4ccncc4)ncnc23)c1 | 2.51 |
| Cc1ccc(O)cc1Nc1ccnc2cc(-c3ccccn3)ccc12 | 3.59 |
| Cc1cccc2c1NC(=O)/C2=N\Nc1ccc(S(N)(=O)=O)cc1 | 3.72 |
| CN1CCC(n2cnc(-c3ccc(F)cc3)c2-c2ccnc(Nc3ccccc3)n2)CC1 | 9.65 |
| COc1ccc2[nH]c3c4[nH]c5ccc(OC)cc5c4c4c(c3c2c1)C(=O)NC4=O | 9.7 |
| CNC(=O)c1cncc(/C=C/c2ccccc2Cl)c1 | 1.14 |
| COC(=O)Nc1nc2ccc(Oc3ccc(NC(=O)Nc4cccc(Cl)c4)cc3)cc2[nH]1 | -2.96 |
| COc1ccc(-c2cc(-c3c[nH]nc3-c3ccccn3)ccn2)cc1 | 2.1 |
| CCn1c(-c2nonc2N)nc2ccccc21 | 2 |
| COc1ccc(CNC(=O)c2ccc(-c3cc(-c4nnc(C)o4)ccc3C)cc2)cc1 | 3.26 |
| Fc1cccc(COc2ccc(Nc3ncnc4sc(-c5ccco5)cc34)cc2Cl)c1 | 0.58 |
| CCn1c(-c2nonc2N)nc2c(C#CC(C)(C)O)ncc(OC3CCNCC3)c21 | 1.78 |
| CNC(=O)c1cc(-c2ccc(F)cc2)cc(-c2ccc(S(=O)(=O)N3CCCC3)cc2)c1N | -0.37 |

| SMILES | inhibition [%] |
| --- | --- |
| COc1cc(N2CCN(C(C)C)CC2)ccc1Nc1nc(Nc2ccc(F)cc2C(N)=O)c2cc[nH]c2n1 | 56.5 |
| CCn1c(-c2nonc2N)nc2cnc(Oc3cccc(NC(=O)c4ccc(N(C)C)cc4)c3)cc21 | -1.54 |
| COc1ccc2c(-c3ccnc(Nc4cccc(OC(F)(F)F)c4)n3)cnn2n1 | 2.65 |
| NS(=O)(=O)c1ccc(N/N=C2\C(=O)Nc3ccc4ncccc4c32)cc1 | 1.77 |
| O=C(Nc1n[nH]c2cc(-c3ccc(F)cc3)ccc12)C1CC1 | 1.46 |
| c1cc(-c2cnn3nc(N4CCOCC4)ccc23)nc(NC2CC2)n1 | 1.11 |
| CCc1nn2ncccc2c1-c1ccnc(NC2CC2)n1 | -2.33 |
| CN1CCC(n2cnc(-c3ccc(F)cc3)c2-c2ccnc(N)n2)CC1 | -4.77 |
| COc1ccc(-c2cc3c(N)ncnc3o2)cc1 | -0.41 |
| COc1ccc(-c2oc3ncnc(N)c3c2-c2ccc(NC(=O)Nc3cc(C(F)(F)F)ccc3F)cc2)cc1 | -0.45 |
| COc1cc(Nc2nccc(Nc3ccc4c(C)n[nH]c4c3)n2)cc(OC)c1OC | 4.13 |
| COC(=O)c1sc(-n2cnc3cc(OC)c(OC)cc32)cc1OCc1ccccc1C(F)(F)F | -1.64 |
| N#Cc1c(NC(=O)c2ccc(F)cc2)sc2c1CCCC2 | -2.24 |
| NS(=O)(=O)c1ccc(Nc2ncc(-c3ccccc3)o2)cc1 | 2.14 |
| CCn1cc(-c2ccnc3[nH]ccc23)c(-c2cccc(NC(=O)Nc3ccc(OCc4ccccc4)cc3)c2)n1 | 0.93 |
| c1ccc(-c2nc3n(c2-c2ccc4c(c2)OCO4)CCC3)nc1 | 1.92 |

tested on: Epidermal growth factor receptor (Homo sapiens), P00533 [L858R,T790M]; settings: at 1 µM

| SMILES | inhibition [%] |
| --- | --- |
| Fc1ccc(-c2cc(-c3c[nH]nc3-c3ccccn3)ccn2)cc1 | 6.43 |
| Clc1ccc(-c2nn3ncccc3c2-c2ccnc(Nc3ccccc3)n2)cc1 | 53.3 |
| CC1=C(C(=O)Nc2cc(Cl)c3[nH]ncc3c2)C(c2ccc(C(F)(F)F)cc2)CC(=O)N1 (stereo unspecified) | 1.94 |
| CC(C)(CO)CNC(=O)c1ccc2c(c1)/C(=N/Nc1ccc(S(N)(=O)=O)cc1)C(=O)N2 | -1.42 |
| COc1cccc(-c2c[nH]c3c(N/N=C/c4ccncc4)ncnc23)c1 | 22.9 |
| Cc1ccc(O)cc1Nc1ccnc2cc(-c3ccccn3)ccc12 | 30.4 |
| Cc1cccc2c1NC(=O)/C2=N\Nc1ccc(S(N)(=O)=O)cc1 | 1.46 |
| CN1CCC(n2cnc(-c3ccc(F)cc3)c2-c2ccnc(Nc3ccccc3)n2)CC1 | 49.1 |
| COc1ccc2[nH]c3c4[nH]c5ccc(OC)cc5c4c4c(c3c2c1)C(=O)NC4=O | 53.1 |
| CNC(=O)c1cncc(/C=C/c2ccccc2Cl)c1 | -0.51 |
| COC(=O)Nc1nc2ccc(Oc3ccc(NC(=O)Nc4cccc(Cl)c4)cc3)cc2[nH]1 | 0.71 |
| COc1ccc(-c2cc(-c3c[nH]nc3-c3ccccn3)ccn2)cc1 | 4.71 |
| CCn1c(-c2nonc2N)nc2ccccc21 | -0.39 |
| COc1ccc(CNC(=O)c2ccc(-c3cc(-c4nnc(C)o4)ccc3C)cc2)cc1 | 3.61 |
| Fc1cccc(COc2ccc(Nc3ncnc4sc(-c5ccco5)cc34)cc2Cl)c1 | 3.48 |
| CCn1c(-c2nonc2N)nc2c(C#CC(C)(C)O)ncc(OC3CCNCC3)c21 | 0.14 |
| CNC(=O)c1cc(-c2ccc(F)cc2)cc(-c2ccc(S(=O)(=O)N3CCCC3)cc2)c1N | 2.95 |

| SMILES | inhibition [%] |
| --- | --- |
| COc1cc(N2CCN(C(C)C)CC2)ccc1Nc1nc(Nc2ccc(F)cc2C(N)=O)c2cc[nH]c2n1 | 90.4 |
| CCn1c(-c2nonc2N)nc2cnc(Oc3cccc(NC(=O)c4ccc(N(C)C)cc4)c3)cc21 | -0.4 |
| COc1ccc2c(-c3ccnc(Nc4cccc(OC(F)(F)F)c4)n3)cnn2n1 | 2.88 |
| NS(=O)(=O)c1ccc(N/N=C2\C(=O)Nc3ccc4ncccc4c32)cc1 | 5.28 |
| O=C(Nc1n[nH]c2cc(-c3ccc(F)cc3)ccc12)C1CC1 | 1.41 |
| c1cc(-c2cnn3nc(N4CCOCC4)ccc23)nc(NC2CC2)n1 | 1.53 |
| CCc1nn2ncccc2c1-c1ccnc(NC2CC2)n1 | 0.76 |
| CN1CCC(n2cnc(-c3ccc(F)cc3)c2-c2ccnc(N)n2)CC1 | 0.83 |
| COc1ccc(-c2cc3c(N)ncnc3o2)cc1 | -0.81 |
| COc1ccc(-c2oc3ncnc(N)c3c2-c2ccc(NC(=O)Nc3cc(C(F)(F)F)ccc3F)cc2)cc1 | 7.47 |
| COc1cc(Nc2nccc(Nc3ccc4c(C)n[nH]c4c3)n2)cc(OC)c1OC | 20.9 |
| COC(=O)c1sc(-n2cnc3cc(OC)c(OC)cc32)cc1OCc1ccccc1C(F)(F)F | 1.53 |
| N#Cc1c(NC(=O)c2ccc(F)cc2)sc2c1CCCC2 | 0.47 |
| NS(=O)(=O)c1ccc(Nc2ncc(-c3ccccc3)o2)cc1 | 0.87 |
| CCn1cc(-c2ccnc3[nH]ccc23)c(-c2cccc(NC(=O)Nc3ccc(OCc4ccccc4)cc3)c2)n1 | -1.31 |
| c1ccc(-c2nc3n(c2-c2ccc4c(c2)OCO4)CCC3)nc1 | 1.45 |
